The source of these data is PubChem BioAssay (NCI).

The nature of assay [1]: NCI Yeast Anticancer Drug Screen. Data for the rad50 strain (AID 155).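 Note: 0% = growth of vehicle-only cultures of the same strain.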 The conditions noted are these: S. cerevisiae rad50 strain growth inhibition; at 50.0 µM; stronger effect = higher value. In outline:
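Compounds were tested on a yeast strain with an engineered DNA damage repair alteration; the reported value is growth inhibition normalised to vehicle treatment.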

Assay [2] can be described thus: NCI Yeast Anticancer Drug Screen. Data for the mec2-1 strain (AID 157). The conditions noted are these: S. cerevisiae mec2-1 strain, at 50.0 µM, stronger effect = higher value. In outline: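 Cells of the genetically defined mec2-1 yeast strain are incubated with test compound. Inhibition of growth is calculated against vehicle-treated controls.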
Assay [3] in a line: NCI Yeast Anticancer Drug Screen. Data for the sgs1 mgt1 strain (AID 161).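 Note: 0% = growth of cultures given vehicle only.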 The conditions noted are these: S. cerevisiae sgs1 mgt1 strain, at 50.0 µM, stronger effect = higher value. In outline: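 Genetically altered yeast, compound exposure, growth inhibition relative to vehicle.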
A short description of assay [4]: NCI Yeast Anticancer Drug Screen. Data for the cln2 rad14 strain (AID 165).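 Note: 0% = growth equal to vehicle treated cultures.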 The conditions noted are these: S. cerevisiae cln2 rad14 strain, at 50.0 µM, stronger effect = higher value. In outline: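 The screen exposed genetically defined yeast (cln2 rad14) to test compounds and scored growth inhibition relative to vehicle-treated controls.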
A short description of assay [5]: NCI Yeast Anticancer Drug Screen. Data for the bub3 strain (AID 167). The conditions noted are these: S. cerevisiae bub3 mutant strain, at 50.0 µM, stronger effect = higher value. The method in brief: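 Growth of a checkpoint-deficient yeast mutant is measured after compound exposure. Values represent inhibition relative to vehicle.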
The nature of assay [6]: NCI Yeast Anticancer Drug Screen. Data for the mlh1 rad18 strain (AID 175). The conditions noted are these: S. cerevisiae mlh1 rad18 strain growth inhibition; at 50.0 µM; stronger effect = higher value. The method in brief: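 Compound-treated yeast growth, normalised to vehicle controls. Strain bears defined DNA repair mutations.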

“And” between values parts separate entries of the source, which are not always exact repeats. Equal entries are not always repeated. Compounds without any hit were thinned out: in the full panel of roughly 79,000, 15% have a hit. Unmarked numbers belong to inactive results. The source made the active and inactive calls. Cut-off read from the data, not from the text of the source: active = growth inhibition above about 70%; inactive = the rest.

With `Cc1cccc(C(=O)[O][Pb]([CH3])([CH3])[CH3])c1`, the growth inhibition is 16.1% in assay [1]; -53.7% in assay [2]; 21% in assay [3]; -20% in assay [4]; -9.65% in assay [5]; 36.2% in assay [6].

`C/C=C(\CC)C1(CCC)C(=O)NC(=O)NC1=O`: the growth inhibition in assay [1] was 15.1% and 5.2%; in assay [2], 13.1% and 3%; in assay [3], 5.25% and 22.8%; in assay [4], 17.4% and -7%; in assay [5], 1.35% and -0.4%; in assay [6], 7.75% and -3.65%.

Take `C[P+](CCl)(CCl)CCl`: the growth inhibition is 5.45% in assay [1]; -6.45% in assay [2]; -11.7% in assay [3]; -7.3% in assay [4]; -7.6% in assay [5]; -10% in assay [6].

In the case of `CCN1CCC(O)(c2ccccc2)C(C(=O)c2ccccc2)C1` (centres undefined), the growth inhibition in assay [1] is 5.15%; in assay [2], -17.1%; in assay [3], 5.3%; in assay [4] it was 20.7%; in assay [5], -10.9%; in assay [6], 16.4%.

In the case of `[CH3][Sb]1([Cl])[CH2]CC[CH2]1`, the growth inhibition in assay [1] is 0.2%; in assay [2] it was 26.1%; in assay [3], -5.6%; in assay [4], -3.1%; in assay [5] it was 32.5%; in assay [6] it was 27%.

Take `COc1ccc(CCNCc2ccc3ccccc3n2)cc1OC`: the growth inhibition in assay [1] is -0.35%; in assay [2], -10.5%; in assay [3] it was 7.2%; in assay [4] it was -16.4%; in assay [5], -11.5%; in assay [6], 7.5%.

On to `CCC[CH2][Pb]([CH2]CCC)([CH2]CCC)[O]C(C)=O`, for which the growth inhibition in assay [1] is 9.6%; in assay [2], -7.95%; in assay [3], 16.1%; in assay [4] it was 25.1%; in assay [5], 25%; in assay [6] it was 13.3%.

Regarding `CC1(C)N=C(N)N=C(N)N1c1ccc(CCc2ccc(Cl)c(S(=O)(=O)F)c2)c(Cl)c1`, the growth inhibition in assay [1] was 99.3% (active); in assay [2] it was 99.5% (active); in assay [3], 99.3% (active); in assay [4], 93.8% (active); in assay [5], 98.3% (active); in assay [6] it was 99.7% (active).

For `O=C(CC(=O)C(F)(F)C(F)(F)C(F)(F)F)c1ccco1.[Fe]`, the growth inhibition in assay [1] was 25.3%; in assay [2], 24.7%; in assay [3], 23.6%; in assay [4], 13.6%; in assay [5], 15.7%; in assay [6], 17.9%.

Regarding `O=[N+]([O-])c1ccc([As](=O)(O)c2cccc([N+](=O)[O-])c2)cc1`, the growth inhibition in assay [1] was 0.8%; in assay [2] it was 1.3%; in assay [3], 0.65%; in assay [4], -28.9%; in assay [5] it was 38.9%; in assay [6] it was 7.4%.

Regarding `O=C1C=C2c3ccccc3CC(C(=O)O)C2CC1` (centres undefined), the growth inhibition was -20.5% in assay [1]; -14.2% in assay [2]; -3.45% in assay [3]; -22.9% in assay [4]; 2.3% in assay [5]; 9% in assay [6].

Consider `O=C(CCl)NC1CCCCC1`, for which the growth inhibition in assay [1] was 9.7%; in assay [2], -8.45%; in assay [3], 7.15%; in assay [4] it was -4.25%; in assay [5], 10.9%; in assay [6] it was -6.45%.

Turning to `NC1CC2CCCCC2CC1c1ccccc1` (centres undefined), the growth inhibition in assay [1] was 14.8%; in assay [2] it was 19.4%; in assay [3], 18.5%; in assay [4] it was 11.9%; in assay [5], -5.85%; in assay [6] it was 18.1%.

As for `C=CC12CN(C)C3C4COC(CC41)C1(C(=O)Nc4ccccc41)C32` (centres undefined), the growth inhibition in assay [1] was 1.25% and -22.5%; in assay [2], -3.3% and -18.6%; in assay [3], -7.35%; in assay [4], -13.5%; in assay [5] it was -11.6%; in assay [6] it was 29.2% and -19.2%.

For the molecule `O=P1(N(CCCl)CCCl)Oc2c(Cl)cc(Cl)c(Cl)c2Cc2c(Cl)c(Cl)cc(Cl)c2O1`, the growth inhibition in assay [1] was -15.1%; in assay [2], -31.7%; in assay [3], 2.85%; in assay [4], 0.25%; in assay [5], -14.2%; in assay [6], -10.7%.

For the molecule `O=P(O)(O)CCCCP(=O)(O)O.[Zn+2]`, the growth inhibition in assay [1] is -3.05%; in assay [2], -2.45%; in assay [3], 1.6%; in assay [4], -5.1%; in assay [5], 3.75%; in assay [6] it was 7.05%.

With `CC(=O)NN=C(N)N`, the growth inhibition is 3.15% and -2% in assay [1]; -1.5% and 2.75% in assay [2]; -0.55% and 11.7% in assay [3]; -29.9% and -24.1% in assay [4]; -6.75% and -10.2% in assay [5]; 14.1% and 5.9% in assay [6].

Take `C=CC[NH-].C=CC[NH-].CC(=O)CC(C)=O.CC(=O)CC(C)=O.[Ni+2]`: the growth inhibition in assay [1] is -2.65%; in assay [2], -6.75%; in assay [3], -7.4%; in assay [4] it was -9.35%; in assay [5], -1.1%; in assay [6] it was -3.35%.

Regarding `CN(C)c1c2c(=O)n(C)c(=O)n(C)c2nc2cccc[n+]12`, the growth inhibition was 21.9% in assay [1]; 22.9% in assay [2]; -5.2% in assay [3]; 2.9% in assay [4]; 5.95% in assay [5]; 11.6% in assay [6].
